Screening data deposited in PubChem BioAssay by National Center for Advancing Translational Sciences (NCATS).
PLK1 PBD block – PLK1 (human) polo-box domain binding inhibition; P53350; Plk1 PBD binding of FITC phosphopeptide, fluorescence polarization; Potency, µM, for the others: max response, negative = inhibition, usual class: inhibitors; 360,000 compounds, 2.8% hits; note: series mostly up to about 57 µM; nearly all actives have a fitted effect of over 65% in size
Gal4-VP16 FLuc – Gal4-VP16 reporter inhibition counter-screen; Drosophila S2 Gal4-VP16 UAS-luciferase, luminescence, 20 h; Potency, µM (series often up to 53.6 µM), inactives show top-dose activity, negative = inhibition, usual class: inhibitors; 310,000 compounds, 3.5% hits; AID 2546;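 note: Gal4-VP16 expression switched on by copper sulfate through the metallothionein promoter; nearly all actives have a fitted effect of over 50% in size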
Sfp inh – blocks B. subtilis Sfp PPTase activity | Biochemical Sfp PPTase activity, qHTS | Potency, µM, inactives show largest response in the series, negative = inhibition, hits mostly inhibitors | 310,000 compounds, 3.5% hits;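 note: the enzyme is Sfp with the accession as filed and its product quenches rhodamine fluorescence; 0% = enzyme reaction without inhibitor and -100% = no enzyme wells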
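Compounds were incubated with enzyme (final 15 nM) for 15 min at room temperature before substrate addition started the reaction. Fluorescence at 525 nm excitation, 598 nm emission was recorded immediately and after 30 minutes.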
RORgamma inh – ROR gamma (mouse) transcription inhibition; 310,000 compounds, 5.4% hits; Drosophila S2 Gal4-RORgamma UAS-luciferase reporter, 20 h; Potency, µM (series often up to 53.6 µM), for the others: at the top dose activity change, negative = inhibition, usual class: inhibitors; AID 2551; note: nearly all actives have a fitted effect of over 60% in size
Target sequence (P51450 whole entry, looked up, the tested form may be a part): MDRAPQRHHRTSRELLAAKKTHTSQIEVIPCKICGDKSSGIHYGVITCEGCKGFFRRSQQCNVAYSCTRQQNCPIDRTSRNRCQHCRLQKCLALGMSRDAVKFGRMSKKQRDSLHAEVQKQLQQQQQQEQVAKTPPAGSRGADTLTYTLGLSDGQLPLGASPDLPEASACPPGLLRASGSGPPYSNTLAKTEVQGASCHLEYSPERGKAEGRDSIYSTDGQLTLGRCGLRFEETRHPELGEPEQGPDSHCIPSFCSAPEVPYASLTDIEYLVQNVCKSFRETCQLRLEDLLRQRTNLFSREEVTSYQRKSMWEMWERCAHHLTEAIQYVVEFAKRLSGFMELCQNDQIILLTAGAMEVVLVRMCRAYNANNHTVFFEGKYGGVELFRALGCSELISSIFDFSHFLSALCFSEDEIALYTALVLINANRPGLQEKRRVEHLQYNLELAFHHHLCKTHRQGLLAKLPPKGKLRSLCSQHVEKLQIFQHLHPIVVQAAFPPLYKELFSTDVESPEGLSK
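Read-out: Photinus luciferase luminescence; inhibitors lower reporter signal. Insect Schneider cells with Gal4-ROR gamma fusion under metallothionein promoter, UAS reporter; 700 uM final copper sulfate induction, 20 hr, ambient temperature.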
ALDH1A1 block – inhibitors of human aldehyde dehydrogenase 1A1; AID 1030; 220,000 compounds, 7.3% hits; Potency, µM (top dose mostly 75.3 µM), for the others: top-dose activity, negative = inhibition, hits mostly inhibitors; Purified ALDH1A1, NADH fluorescence, propionaldehyde substrate; active = well fitted inhibition curve with a large enough effect, not every such curve was filed as active; inconclusive = small, poorly fitted or top-dose-only effect, or another doubt; inactive = no such curve, though single readings can be large or run the other way;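 note: plate controls were no enzyme wells and a reference inhibitor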
* hit, by the source's call; ? = inconclusive; nt = not tested or not shown; [ ] = remark or other dose. Shown are actives, neighbours in structure and some others; about 12% of the full set was active somewhere. Unless noted, calls come from the whole dose curve; as a rule, active = well fitted curve in the direction sought with a large enough effect; inconclusive = small, poorly fitted or top-dose-only effect, or another doubt; inactive = no such curve, though single readings can be large; an effect the other way counts as inactive or inconclusive. Unless noted, % is set by controls: 0 for no effect and ±100 for the full control effect; potency is the fitted concentration of half-maximal effect.

SMILES | PLK1 PBD block | Gal4-VP16 FLuc | Sfp inh | RORgamma inh | ALDH1A1 block
O=C1C2ON(c3ccc(Cl)cc3)C(c3ccco3)C2C(=O)N1c1ccccc1 (centres undefined) | -9% | ? | 32µM* | 4% | ?
Cc1ccc(N2C(=O)C3CC(c4ccccc4)=C4C5C=CC(C6C(=O)N(c7ccc(C)cc7)C(=O)C56)C4C3C2=O)cc1 (centres undefined) | 2% | -14% | 9% | 9% | 1.1µM*
COc1cccc(/C=C2\SC(=S)N(CCCC(=O)Nc3cc(C)on3)C2=O)c1 | 6% | 1.4µM* | 3% | 2.8µM* | nt
CCCc1cc(=O)[nH]c(SCC(=O)N2CCCc3ccccc32)n1 | 21µM* | 6% | 2% | -1% | ?
CC1CCN(S(=O)(=O)c2ccc(N/N=C(/C#N)C(N)=O)cc2)CC1 | -9% | -2% | 2% | 17% | 2%
CCOC(=O)c1cnc(-n2nc(C)cc2C)nc1NC1CCCC1 | 0% | -3% | 32µM* | 18% | nt
CC(CCc1ccco1)NC(=O)Cn1ncc2c1-c1ccccc1OC2 (centres undefined) | -10% | -1% | 50µM* | ? | 18µM*
CC(=O)Nc1nc2ccc(S(=O)(=O)N3CCCCC3)cc2s1 | -10% | 1% | 7% | -30% | nt
O=C(O)CCC(=O)C(=O)O (tested in a mixture with another compound) | nt | 7% | -6% | -9% | -3%
COc1ccc(NC(=O)N2CCc3nc(-c4ccccc4)c4c(c3C2)CO[C@@H](C)C4)cc1 | nt | nt | 18% | nt | 0%[13.5 µM]
Cc1cccc(NC(=O)c2nc[nH]c2C(=O)Nc2cc(Br)ccc2F)c1 | -9% | nt | nt | nt | nt
CC(C)c1ccc(OCc2ccc(C(=O)O)o2)cc1 | -7% | ? | 15% | 2.8µM* | nt
O=C(O)CNC(=O)[C@H]1NC(C(F)(F)F)(C(F)(F)F)OC1(C(F)(F)F)C(F)(F)F | nt | nt | nt | nt | 1%[13.5 µM]
CCCSc1cc(NCCOC(C)=O)c([N+](=O)[O-])c2nonc12 | ? | 14% | -17% | -35% | 6%
COc1cccc(/C=N/NC(=O)C(=O)NCc2ccco2)c1O | -3% | 6.3µM* | 17% | 4µM* | 12%
c1ccc(COc2cccc(-c3cc4nc(NCCc5ccncc5)ccn4n3)c2)cc1 | -2% | nt | nt | nt | nt
O=S(=O)(c1ccccc1)N1N=C(c2ccc(O)cc2)CC1c1ccco1 (centres undefined) | -1% | 20µM* | ? | -20% | nt
C[C@H](O)[C@@H]1CN2CCc3c([nH]c4ccccc34)[C@@H]2C[C@@H]1N(C)C(=S)Nc1ccc(C#N)cc1 | -7% | nt | nt | nt | nt
O=C1CCC(=O)N1CO | nt | 1% | 9% | -6% | nt
N=c1oc2cc(O)ccc2cc1C(=O)Nc1ccc(Br)cc1 | 3% | 1.8µM* | 18% | 1.8µM* | nt
CCC(C)N(NC(C)=O)c1nc(Cl)nc(NC(C)C)n1 (centres undefined) | -1% | ? | 8% | 11µM* | 8%
CCCn1cnc2c(SCc3ccccc3Cl)nc(N)nc21 | 4% | nt | nt | nt | nt
CCOc1ccc(-c2csc3nc[nH]c(=O)c23)cc1 | -4% | -8% | 9% | -6% | nt
CN(C)c1ccc(C(CNC(=O)c2ccccc2Br)c2c[nH]c3ccccc23)cc1 (centres undefined) | 4% | -2% | -4% | ? | 7.9µM*
NC(=O)CCC1NC(=O)C(Cc2ccccc2)NC(=O)C(Cc2ccc(O)cc2)NC(=O)CCSSCC(C(=O)N2CCCC2C(=O)NC(CCCN=C(N)N)C(=O)NCC(N)=O)NC(=O)C(CC(N)=O)NC1=O (centres undefined) | nt | 0% | 23% | 5% | nt
SMILES | PLK1 PBD block | Gal4-VP16 FLuc | Sfp inh | RORgamma inh | ALDH1A1 block
CC1(C(=O)NS(=O)(=O)C2CC2)CCCN(C(=O)c2cccnc2Oc2ccccc2)C1 (centres undefined) | -1% | nt | nt | nt | nt
CC(C)C1Nc2ccc(C(=O)N3CCN(c4ccccn4)CC3)cc2NC1=O (centres undefined) | -15% | -2% | 9% | -9% | nt
CC(=O)NC(Cc1ccccc1C)C(=O)NC1CCN(C(=O)c2cccc(C)c2)CC1 (centres undefined) | -16% | 7% | 13% | -14% | 20µM*
Cc1nc2ccc([N+](=O)[O-])cc2nc1C | 2% | 7% | 22% | -11% | 10%
CCOC(=O)c1cnn(-c2nc(SC)nc3sc4c(c23)CCCC4)c1N | -7% | 11% | -1% | 2% | 1.1µM*
CCC(C)OC(=O)c1[nH]c2c(c1C)C(=O)CC(c1ccc(N(C)C)cc1)C2 (centres undefined) | -6% | -64% | -5% | ? | 3.5µM*
CCCc1cc(=O)[nH]c(SCC(=O)NC)n1 | -6% | 0% | -8% | -19% | 3%
Cc1ccc(OC(=O)c2cccc(C(=O)Oc3ccc(C)cn3)n2)nc1 | nt | -13% | 50µM* | -12% | ?
Cc1ccc(S(=O)(=O)NCCNC(=O)c2nonc2N)cc1 | -5% | -15% | 9% | 11% | 4%
Cc1ccccc1-c1nc(N2CCN(C)CC2)c2ccccc2n1 | nt | 6% | -3% | -26% | ?
Cc1ccc(/C=C/C(=O)Nc2ccc(S(=O)(=O)Nc3onc(C)c3C)cc2)cc1 | 38µM* | -5% | 8% | 27% | nt
Cc1ccc(N(Cc2cc3ccc(C)cc3[nH]c2=O)C(=O)c2ccco2)c(C)c1 | ? | -21% | 50µM* | 29% | nt
O=C(NC1CCCCC1)C(c1cccnc1)N(C(=O)CCl)c1ccc(F)cc1 (centres undefined) | -7% | ? | 14% | 11µM* | -5%
CC(=O)Nc1cccc(-c2csc(C(C)(NC(C)=O)c3ccccc3)n2)c1 (centres undefined) | -10% | nt | nt | nt | nt
O=C1C=CC(=O)N1 | 30µM* | nt | nt | nt | nt
COC(=O)[C@@H]1C[C@@]2(O)[C@@H](O)[C@@H](O)[C@@H](O)C[C@H]2N1Cc1ccc(C(C)(C)C)cc1 | nt | 9% | 10% | 4% | ?
CC(C)c1ccc(/C=N/Nc2ccc(C(=O)O)cc2)cc1 | ? | 0.25µM* | 1% | ? | ?
Cc1cc[n+](-c2nc([O-])sc2/C=N/Nc2ccc([N+](=O)[O-])cc2)cc1 | -22% | 4% | 4% | -2% | 14µM*
CC(=O)C1=CCC(c2ccccc2Cl)N(S(=O)(=O)c2ccc(C)cc2)C1 (centres undefined) | -4% | nt | nt | nt | nt
O=[N+]([O-])c1cc(S(=O)(=O)C(F)(F)F)ccc1Sc1nc2ccccc2s1 | 13µM* | 6.3µM* | -9% | 7.9µM* | -15%
Nc1nc(-c2cc(O)ccc2[N+](=O)[O-])cc(-c2ccccc2)c1[N+](=O)[O-] | -6% | 13µM* | ? | ? | nt
O=C1C[C@H](c2ccccc2)Oc2cc(O)cc(O)c21 | nt | -1% | -7% | 8% | 0%
CSc1ccc(/C=N/Nc2nc(C)cc(C)n2)cc1 | 2% | ? | 9% | 11µM* | 5%
Cc1c(NC(=O)c2cc(-c3cccs3)on2)c(=O)n(-c2ccccc2)n1C | -6% | -8% | 14% | -1% | 32µM*
CC(C)N1CCc2[nH]c(=S)[nH]c(=O)c2C1 | -4% | -13% | 45µM* | -3% | ?
Cc1ccc(S(=O)(=O)N2CCN(C(=O)CSc3nnnn3C)CC2)c(C)c1 | -1% | -11% | 3% | 3% | 25µM*
Cc1ccc(C2=NN(S(=O)(=O)c3ccccc3)C(c3ccco3)C2)cc1 (centres undefined) | -5% | nt | nt | nt | nt
